Reference: PubChem BioAssay (Tox21)
Inconclusive results are not listed. Activity calls are given as the source filed them. Calls come from the whole dose curve.

Test: qHTS assay to identify small molecule agonists of the NFkB signaling pathway - cell viability counter screen (AID 1159515); note: nearly all actives have a fitted effect of over 55% in size
Conditions: NFkB-bla ME-180 viability, CellTiter-Glo luminescence, 5 h; series mostly up to 61 µM
Description: National Center for Advancing Translational Sciences [NCATS]
NIH Chemical Genomics Center [NCGC]
U.S. Environmental Protection Agency [EPA]
National Institutes of Environmental Health Sciences [NIEHS]
National Toxicology Program [NTP]
U.S. Food and Drug Administration [FDA]
Transcription factors and their stimulated target gene expression play pivotal roles across many cellular processes including responses to environmental stimuli. Proper regulation of associated pathways is critical to maintain cell health and function. Constitutive activation of transcription factor pathways has been implicated in tumors as it may block cellular functions such as apoptosis and lead to invasion and metastasis. One important transcription factor that stimulates gene expression in response to cytokines, UV radiation, and other stimuli is nuclear factor-kappa B (NFkB). To measure activation of the NFkB pathway, the CellSensor NFkB-bla ME-180 cell line (Life Technologies, Carlsbad, CA) that stably expresses beta-lactamase reporter gene under the regulation of a NF-kB response element was used. This assay allows measurement of the NFkB pathway activity induced by compounds in a ME-180 cell line. This system quantitates NF-kB activity using a FRET-based assay system where beta-lactamase expression disrupts FRET, allowing for fluorescent measurement of activity. This cell line has been used to screen the Tox21 10K compound library and to identify compounds that induce the NFkB pathway activity. The cytotoxicity of the Tox21 compound library against the NFkB-bla ME-180 cell line was tested in parallel by measuring cell viability using the CellTiter-Glo assay in the same wells.
Tox21 Assay Protocol Summary:
NFkB-bla ME-180 cells were dispensed at 2,000 cells/6 uL of assay medium per well into black wall/clear-bottom 1536-well plates using a Multidrop Combi (ThermoFisher Scientific, Waltham, MA) dispenser. After the assay plates were incubated at 37 C and 5% CO2 for an overnight, 23 nL of compounds dissolved in DMSO, positive controls or DMSO only was transferred to the assay plate by a Pintool station (Kalypsys, San Diego, CA). The assay plates were incubated at 37 C and 5% CO2 for 5 hr. One uL of LiveBLAzer B/G FRET substrate (Life Technologies) was added using a Flying Reagent Dispenser (Aurora Discovery, San Diego, CA) and the plates were incubated at room temperature for 1.5 hr. Fluorescence intensity (405 nm excitation, 460 nm and 530 nm emissions) was measured using an Envision plate reader (PerkinElmer, Shelton, CT). For cytotoxicity, 3 ul/well of CellTiter-Glo reagent was added into the assay plates using an FRD. After 30 min incubation at room temperature, the luminescence intensity was measured using a ViewLux plate reader (PerkinElmer).

| Compound | outcome |
| --- | --- |
| O=[N+]([O-])C(CO)(CO)CO | inactive |
| COC(=O)c1ccccc1O | inactive |
| CC(C)(C)C(=O)C1C(=O)c2ccccc2C1=O | inactive |
| CCc1ccccc1O | inactive |
| CC(=O)CCc1ccccc1 | inactive |
| CC#C[C@]1(O)CC[C@H]2[C@@H]3CCC4=CC(=O)CCC4=C3[C@@H](c3ccc(N(C)C)cc3)C[C@@]21C | inactive |
| CCCCNC(N)=O | inactive |
| CC(C)(N=C=O)c1cccc(C(C)(C)N=C=O)c1 | inactive |
| CCC(C)C=O (stereo not given) | inactive |
| C=C(C)C(=O)OCCC[Si](OC)(OC)OC | inactive |
| OCCOCCOCCOCCO | inactive |
| CCCCC(CC)COC(=O)CCCCCCCC(=O)OCC(CC)CCCC (stereo not given) | inactive |
| O=C(c1ccc(O)cc1)c1ccc(O)cc1O | inactive |
| CCCCCCCCCCCCN | inactive |
| C[C@@H]1O[C@@H](OC[C@H]2O[C@@H](Oc3c(-c4ccc(O)c(O)c4)oc4cc(O)cc(O)c4c3=O)[C@H](O)[C@@H](O)[C@@H]2O)[C@H](O)[C@H](O)[C@H]1O | inactive |
| CC1=C(/C=C/C(C)=C/C=C/C(C)=C/CO)C(C)(C)CCC1 | inactive |
| COC(=O)Nc1nc2ccc(Sc3ccccc3)cc2[nH]1 | inactive |
| NS(=O)(=O)c1cc2c(cc1Cl)NC=NS2(=O)=O | inactive |
| Cc1ccc(N)c(S(=O)(=O)O)c1 | inactive |
| CC(C)NCC(O)COc1cccc2ccccc12 (stereo not given) | inactive |

| Compound | outcome |
| --- | --- |
| CC[Si](OC(C)=O)(OC(C)=O)OC(C)=O | inactive |
| CC1Cc2ccccc2N1NC(=O)c1ccc(Cl)c(S(N)(=O)=O)c1 (stereo not given) | inactive |
| CC1=CC[C@H]2C[C@@H]1C2(C)C | inactive |
| CN(C)c1ccc(C(=N)c2ccc(N(C)C)cc2)cc1 | inactive |
| O=C(c1cc(O)c(O)c(O)c1)c1ccc(O)c(O)c1O | inactive |
| Nc1cc(-c2ccncc2)c[nH]c1=O | inactive |
| OC[C@@H](O)[C@@H](O)[C@H](O)[C@@H](O)CO | inactive |
| C=C(C)C(=O)OCC(CC)(COC(=O)C(=C)C)COC(=O)C(=C)C | inactive |
| C=C(C#N)C(=O)OCC | inactive |
| CC(=O)Nc1ccc(C(=O)O)cc1 | inactive |
| CCCCOCCO | inactive |
| CCCCCC/C=C/CCCCCCCC(=O)O | inactive |
| CCc1ccc(O)cc1 | inactive |
| CCCCCCCCC | inactive |
| CCCCCCCCCCC=CC1CC(=O)OC1=O (stereo not given) | inactive |
| O=C(Cl)c1c(Cl)c(Cl)c(C(=O)Cl)c(Cl)c1Cl | inactive |
| CC(=O)[C@@]1(O)CC[C@H]2[C@@H]3CCC4=CC(=O)CC[C@]4(C)[C@H]3CC[C@@]21C | inactive |
| Cn1c([N+](=O)[O-])cnc1COC(N)=O | inactive |
| CCCCC(CC)COC(C)=O (stereo not given) | inactive |
| O=C1CCCCC1 | inactive |
